Measured values: PubChem BioAssay (NCATS)
Where “and” joins values, the source holds several entries; their conditions need not be identical. Equal values may be shown once. Results filed as inconclusive are left out. Calls of active or inactive are those of the source. Unless noted, calls follow the shape of the dose curve; as a rule, active = well fitted cell-killing curve with a large enough effect; inconclusive = small, poorly fitted or top-dose-only effect; inactive = flat fitted curve, though single readings scatter.

Columns and labels:
[1] = Cell Viability - LYMP2-025 (AID 976);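 also: series mostly up to about 92 µM; plate controls were DMSO only for no effect and tetraoctylammonium bromide control for full effect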
Summary of the method: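 Human lymphoblastoid LYMP2-025 cells (2500/well) were pre-incubated 5 hr at 37 C, then treated with compounds for 24 hr at 37 C in complete medium. Viability was read as intracellular ATP by CellTiter-Glo luminescence; AC50 from Hill fits.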

[2] = Cell Viability - LYMP2-002 (AID 977);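 also: series mostly up to about 92 µM; compound exposure lasted 24 h at 37 °C; plate controls were DMSO only for no effect and 92 µM tetraoctylammonium bromide for full effect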
Summary of the method: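 Cytotoxicity is scored as concentration-dependent loss of cellular ATP in a human lymphoblastoid line after 24 hr compound treatment at 37 C. AC50 is obtained by modelling concentration-response data with the Hill equation.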

[3] = Cell Viability - LYMP2-006 (AID 978); also: series mostly up to about 92 µM; % is scaled to controls: 0 for no effect and ±100 for the full control effect; nearly all actives have a fitted effect of over 60% in size
Summary of the method: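 In this cytotoxicity screen, the human lymphoblastoid line grew in complete medium with test compounds for 24 hr at 37 C. Cellular ATP served as the viability signal.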

[4] = Cell Viability - LYMP2-007 (AID 979);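 also: cells exposed to compound for 24 h before reading; 0% = DMSO only and the negative end = 92 µM tetraoctylammonium bromide; nearly all actives have a fitted effect of over 60% in size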
Summary of the method: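 Human lymphoblastoid cells (2500/well) were plated in complete medium, incubated 5 hr at 37 C, then exposed to compounds for 24 hr at 37 C. Intracellular ATP was read by CellTiter-Glo luminescence after 30 min at room temperature; AC50 from Hill fits.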

[5] = Cell Viability - LYMP2-008 (AID 980); also: % is scaled to controls: 0 for no effect and ±100 for the full control effect; nearly all actives have a fitted effect of over 60% in size
Summary of the method: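 Human lymphoblastoid cells (2500/well) were plated, held 5 hr at 37 C, then exposed to compounds for 24 hr at 37 C in complete medium. Intracellular ATP was read by CellTiter-Glo luminescence; AC50 from Hill-fitted concentration-response.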

[6] = Cell Viability - LYMP2-010 (AID 981); also: % is scaled to controls: 0 for no effect and ±100 for the full control effect; nearly all actives have a fitted effect of over 55% in size
Summary of the method: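 Human lymphoblastoid LYMP2-010 cells (2500/well) were preincubated 5 hr at 37 C, then exposed to compounds for 24 hr at 37 C in complete medium. Intracellular ATP was measured by CellTiter-Glo luminescence after 30 min at room temperature; AC50 from Hill-fitted concentration-response.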

[7] = Cell Viability - LYMP2-014 (AID 983);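 also: series mostly up to about 92 µM; plate controls were DMSO only for no effect and 92 µM tetraoctylammonium bromide for full effect; nearly all actives have a fitted effect of over 50% in size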
Summary of the method: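 Human lymphoblastoid cells (2500/well) were pre-incubated 5 hr at 37 C, then exposed to compounds in complete medium for 24 hr at 37 C. Intracellular ATP was read by CellTiter-Glo luminescence after 30 min at room temperature; AC50 from Hill fits.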

[8] = Cell Viability - LYMP2-016 (AID 984); also: % is scaled to controls: 0 for no effect and ±100 for the full control effect; nearly all actives have a fitted effect of over 55% in size
Summary of the method: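 Concentration-dependent ATP depletion measured in LYMP2-016 lymphoblastoid cells, 24 h, 37 C; luciferase-based luminescent detection; Hill-equation AC50.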

[9] = Cell Viability - LYMP2-018 (AID 985);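 also: compound exposure lasted 24 hr at 37 °C; plate controls were DMSO only for no effect and tetraoctylammonium bromide at 92 µM for full effect; nearly all actives have a fitted effect of over 50% in size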
Summary of the method: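 Human lymphoblastoid cells (2500/well) were pre-incubated 5 hr at 37 C, then exposed to compounds for 24 hr at 37 C in complete medium. Viability was read as intracellular ATP by CellTiter-Glo luminescence; AC50 values came from Hill-equation fits.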

[10] = Cell Viability - LYMP2-020 (AID 986);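 also: series mostly up to about 92 µM; plate controls were DMSO only for no effect and tetraoctylammonium bromide at 92 µM for full effect; nearly all actives have a fitted effect of over 55% in size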
Summary of the method: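 Human lymphoblastoid cells, 2500/well, were pre-incubated 5 hr at 37 C, then exposed to compounds for 24 hr at 37 C in complete medium. Intracellular ATP was read by CellTiter-Glo luminescence, and AC50 was derived by Hill fitting of concentration-response data.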

[11] = Cell Viability - LYMP2-022 (AID 987);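 also: 0% = DMSO alone and full effect = tetraoctylammonium bromide at 92 µM; nearly all actives have a fitted effect of over 55% in size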
Summary of the method: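 Human lymphoblastoid cells, 2500/well, preincubated 5 hr at 37 C, then exposed to compounds over a concentration range for 24 hr at 37 C in complete medium. Viability read as intracellular ATP by CellTiter-Glo luminescence after 30 min at room temperature; AC50 from Hill fits.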

[12] = Cell Viability - LYMP2-024 (AID 988);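 also: plate controls were DMSO only for no effect and 92 µM tetraoctylammonium bromide for full effect; nearly all actives have a fitted effect of over 60% in size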
Summary of the method: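 Human lymphoblastoid cells (2500/well) in complete medium were preincubated 5 hr at 37 C, then exposed to compounds for 24 hr at 37 C. Intracellular ATP was read by CellTiter-Glo luminescence; AC50 from Hill-equation fits of concentration-response data.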

[13] = Cell Viability - LYMP2-026 (AID 989); also: % is scaled to controls: 0 for no effect and ±100 for the full control effect; nearly all actives have a fitted effect of over 50% in size
Summary of the method: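 Human lymphoblastoid cells (2500/well) in complete medium were preincubated 5 hr at 37 C, then exposed to compounds for 24 hr at 37 C. Cellular ATP was read by CellTiter-Glo luminescence; AC50 from Hill-equation fits of concentration-response data.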

[14] = Cell Viability - LYMP1-002 - Assay at 24 hr (AID 993); also: % is scaled to controls: 0 for no effect and ±100 for the full control effect
Summary of the method: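 Human lymphoblastoid LYMP1-002 cells, 2500/well in complete medium, were treated with compounds for 24 h at 37 C; intracellular ATP was read by CellTiter-Glo luminescence. AC50 values came from Hill-equation fits of qHTS concentration-response data.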

[15] = Cell Viability - LYMP1-002 - Assay at 40 hr (AID 994)
Summary of the method: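 Human lymphoblastoid cells, 2500/well in complete medium, were preincubated 5 hr at 37 C, then exposed to compounds for 40 hr at 37 C. Intracellular ATP was read by CellTiter-Glo luminescence after 30 min at room temperature; AC50 from Hill-equation fits.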

[16] = qHTS Assay for Identification of Small Molecule Inducers of Hypoxia Response (AID 2120; active = well fitted curve in the direction sought with a large enough effect in the signal ratio, with a control signal flat, not every such curve was filed as active; the % refers to the signal ratio; also: 0% is about no effect)
Summary of the method: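 HRE-beta-lactamase reporter in CellSensor HRE-bla ME-180 cells, 2500 cells/well in Opti-MEM with 0.5% dialyzed FBS; compounds tested as titration series, 17 h at 37 degrees C. CCF4 substrate 2.5 h at room temperature; AC50 from 460/530 nm ratio.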

[17] = molecular target: Bile acid receptor (Homo sapiens) (UniProt Q96RI1); experiment: qHTS assay for small molecule agonists of farnesoid X receptor signaling (AID 588527; calls by dose curve;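 also: series mostly up to about 77 µM; 0% = vehicle basal and 100% = reference agonist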); conditions: HEK293T FXR-UAS-bla, beta-lactamase ratio, 16 h; stronger effect = higher value
Sequence of Bile acid receptor (Homo sapiens) (Q96RI1 whole entry, looked up): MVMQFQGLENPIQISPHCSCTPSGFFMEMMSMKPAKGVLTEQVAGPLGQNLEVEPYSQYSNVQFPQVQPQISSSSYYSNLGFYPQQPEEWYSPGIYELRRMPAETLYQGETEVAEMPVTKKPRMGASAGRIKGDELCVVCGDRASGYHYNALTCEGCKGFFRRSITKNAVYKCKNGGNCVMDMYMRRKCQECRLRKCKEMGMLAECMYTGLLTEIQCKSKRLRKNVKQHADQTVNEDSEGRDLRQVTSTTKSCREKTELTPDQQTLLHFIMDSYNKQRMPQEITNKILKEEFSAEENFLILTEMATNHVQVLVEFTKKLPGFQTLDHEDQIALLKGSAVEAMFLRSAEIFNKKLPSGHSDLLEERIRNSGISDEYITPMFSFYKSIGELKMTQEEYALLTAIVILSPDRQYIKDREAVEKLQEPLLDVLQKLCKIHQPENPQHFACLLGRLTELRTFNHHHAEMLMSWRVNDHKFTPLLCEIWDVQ
Summary of the method: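 Quantitative HTS used FXR-UAS-bla HEK293T cells with 16 h compound incubation at 37 C. EC50 values came from concentration-response curves normalized to chenodeoxycholic acid.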

[18] = molecular target: Glucocorticoid receptor (Homo sapiens) (UniProt P04150); experiment: qHTS assay for small molecule antagonists of glucocorticoid receptor signaling (AID 588533; active = well fitted inhibition curve with a large enough effect in the signal ratio, with a control signal flat, not every such curve was filed as active; the % refers to the signal ratio;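 also: cells stimulated with 2 nM dexamethasone as agonist; % is scaled to controls: 0 for no effect and ±100 for the full control effect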)
Sequence of Glucocorticoid receptor (Homo sapiens) (P04150 whole entry, looked up): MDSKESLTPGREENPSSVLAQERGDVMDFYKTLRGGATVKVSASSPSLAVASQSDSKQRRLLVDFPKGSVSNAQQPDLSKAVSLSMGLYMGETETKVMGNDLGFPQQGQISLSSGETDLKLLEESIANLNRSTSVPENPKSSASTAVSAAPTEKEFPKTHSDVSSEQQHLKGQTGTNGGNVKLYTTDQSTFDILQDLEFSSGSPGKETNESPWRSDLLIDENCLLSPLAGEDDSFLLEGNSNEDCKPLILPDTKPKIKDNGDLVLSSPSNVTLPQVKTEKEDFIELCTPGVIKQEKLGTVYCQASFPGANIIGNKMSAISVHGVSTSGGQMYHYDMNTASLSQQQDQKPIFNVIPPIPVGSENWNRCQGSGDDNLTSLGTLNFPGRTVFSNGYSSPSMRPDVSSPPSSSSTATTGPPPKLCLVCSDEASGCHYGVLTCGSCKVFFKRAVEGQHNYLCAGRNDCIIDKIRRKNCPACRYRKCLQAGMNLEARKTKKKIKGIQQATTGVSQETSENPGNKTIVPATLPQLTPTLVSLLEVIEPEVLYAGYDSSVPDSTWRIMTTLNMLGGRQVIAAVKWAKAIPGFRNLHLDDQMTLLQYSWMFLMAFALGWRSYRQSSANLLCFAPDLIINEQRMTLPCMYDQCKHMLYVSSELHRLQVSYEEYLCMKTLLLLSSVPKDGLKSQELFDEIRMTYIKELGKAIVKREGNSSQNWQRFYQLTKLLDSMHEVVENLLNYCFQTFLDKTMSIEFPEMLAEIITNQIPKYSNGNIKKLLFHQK
Summary of the method: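 Antagonist-mode qHTS: compound titrations added to GRE-bla HeLa cells, then dexamethasone 2 nM final; 18 h, 37 C. CCF4 FRET fluorescence normalized to dexamethasone and DMSO; IC50 from Hill fit.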

[19] = molecular target: Peroxisome proliferator-activated receptor delta (Homo sapiens) (UniProt Q03181); experiment: qHTS assay for small molecule agonists of peroxisome proliferator-activated receptor delta signaling (AID 588534; calls by dose curve;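 also: 0% = DMSO basal wells and 100% = positive control agonist at 10 µM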)
Sequence of Peroxisome proliferator-activated receptor delta (Homo sapiens) (Q03181 whole entry, looked up): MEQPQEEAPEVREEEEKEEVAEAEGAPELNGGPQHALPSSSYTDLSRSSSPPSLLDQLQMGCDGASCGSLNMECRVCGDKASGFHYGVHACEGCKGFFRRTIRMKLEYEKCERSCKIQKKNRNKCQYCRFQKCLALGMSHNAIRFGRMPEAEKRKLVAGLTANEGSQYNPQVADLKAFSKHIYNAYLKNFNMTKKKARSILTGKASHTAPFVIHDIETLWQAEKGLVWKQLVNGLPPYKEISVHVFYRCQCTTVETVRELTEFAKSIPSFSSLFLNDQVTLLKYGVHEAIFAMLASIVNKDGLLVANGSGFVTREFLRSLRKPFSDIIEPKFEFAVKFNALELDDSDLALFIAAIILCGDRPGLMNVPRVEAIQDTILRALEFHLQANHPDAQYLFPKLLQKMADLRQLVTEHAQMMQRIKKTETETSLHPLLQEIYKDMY
Summary of the method: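 Cell-based beta-lactamase reporter assay run in agonist mode: cells seeded and incubated 5 hrs at 37 C, compounds added and incubated 18 hrs at 37 C. CCF4 dye fluorescence read after 2 hrs at RT; EC50 and efficacy from Hill fits.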

[20] = qHTS assay for small molecule antagonists of peroxisome proliferator-activated receptor delta signaling (AID 588535); conditions: HEK293T PPARd-UAS-bla, beta-lactamase FRET ratio, 18 h; 460 nm channel;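 also: cells co-treated with a PPAR-delta agonist as stimulator during compound exposure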
Summary of the method: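 Cell-based beta-lactamase assay in antagonist mode: 4000 HEK293T PPAR-delta-UAS-bla cells per well, 5 hr preincubation then 18 hr compound incubation at 37 C. IC50 obtained by Hill equation fitting.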

[21] = molecular target: Peroxisome proliferator-activated receptor gamma (Homo sapiens) (UniProt P37231); experiment: qHTS assay for small molecule agonists of peroxisome proliferator-activated receptor gamma signaling (AID 588536; active = well fitted curve in the direction sought with a large enough effect in the signal ratio, with a control signal flat, not every such curve was filed as active; the % refers to the signal ratio;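 also: 0% = DMSO basal wells and 100% = rosiglitazone at 2 µM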)
Sequence of Peroxisome proliferator-activated receptor gamma (Homo sapiens) (P37231 whole entry, looked up): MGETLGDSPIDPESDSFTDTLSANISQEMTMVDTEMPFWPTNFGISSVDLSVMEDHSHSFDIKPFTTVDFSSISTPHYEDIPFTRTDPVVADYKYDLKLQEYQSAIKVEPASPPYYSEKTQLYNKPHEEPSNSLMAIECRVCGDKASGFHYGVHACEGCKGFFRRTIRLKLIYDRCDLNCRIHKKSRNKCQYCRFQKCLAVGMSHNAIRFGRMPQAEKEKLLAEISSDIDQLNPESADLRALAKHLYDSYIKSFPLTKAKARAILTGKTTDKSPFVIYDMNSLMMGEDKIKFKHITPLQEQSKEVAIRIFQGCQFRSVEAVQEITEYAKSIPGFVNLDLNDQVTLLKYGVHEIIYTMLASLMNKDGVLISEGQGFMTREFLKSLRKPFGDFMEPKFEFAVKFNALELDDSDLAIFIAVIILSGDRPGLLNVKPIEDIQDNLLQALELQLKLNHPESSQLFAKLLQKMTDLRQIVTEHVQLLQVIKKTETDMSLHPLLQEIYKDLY
Summary of the method: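 HEK293 UAS-bla reporter line, 1% charcoal/dextran FBS; titration, 16 h, 37 C; CCF4 loading 2 h RT; fluorescence 460/530 nm. Normalized to rosiglitazone 2 uM = 100%, DMSO = 0%.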

[22] = molecular target: Vitamin D3 receptor (Homo sapiens) (UniProt P11473); experiment: qHTS assay for small molecule antagonists of vitamin D receptor signaling (AID 588541; calls by dose curve;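 also: receptor activated by calcitriol during compound treatment; series mostly up to about 77 µM; % is scaled to controls: 0 for no effect and ±100 for the full control effect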)
Sequence of Vitamin D3 receptor (Homo sapiens) (P11473 whole entry, looked up): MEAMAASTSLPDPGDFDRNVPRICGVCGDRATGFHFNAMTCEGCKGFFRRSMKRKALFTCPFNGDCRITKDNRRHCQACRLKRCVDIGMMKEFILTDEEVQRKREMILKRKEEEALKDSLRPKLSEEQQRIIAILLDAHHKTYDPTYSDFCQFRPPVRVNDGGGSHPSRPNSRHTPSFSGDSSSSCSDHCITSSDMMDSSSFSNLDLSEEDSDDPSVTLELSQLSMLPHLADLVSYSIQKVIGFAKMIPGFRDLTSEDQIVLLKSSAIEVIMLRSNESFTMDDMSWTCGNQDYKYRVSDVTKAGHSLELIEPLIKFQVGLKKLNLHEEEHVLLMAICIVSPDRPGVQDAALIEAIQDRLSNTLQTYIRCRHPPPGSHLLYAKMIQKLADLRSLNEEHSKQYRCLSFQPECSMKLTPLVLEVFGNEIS
Summary of the method: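 Antagonist-mode beta-lactamase reporter assay: HEK293T VDR-UAS-bla cells were exposed to titrated compound alongside 1-alpha,25-dihydroxyvitamin D3 at 3 nM final for 16 h. Values were normalized to the 50 nM agonist control and DMSO basal, with IC50 and efficacy from Hill equation fits.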

Clc1cc(Cl)c(-c2cc(Cl)c(Cl)cc2Cl)cc1Cl
34.2% and 61.4%: max response [20]
inactive: Potency [1] | Potency [2] | Potency [3] | Potency [4] | Potency [5] | Potency [6] | Potency [7] | Potency [8] | Potency [9] | Potency [10] | Potency [11] | Potency [12] | Potency [13] | Potency [14] | Potency [15] | outcome [16] | activation [17] 4.83% | Potency [18] | outcome [19] | outcome [21] | outcome [22]
